Measured values as given in ChEMBL document CHEMBL4513146, “CO-ADD screening of Karazin Kharkiv National University (Ukraine) compounds”.
Entries with a potency or affinity are not part of this list.

How the values were obtained:
Staphylococcus aureus = conditions: Concentration 32 ug.mL-1;; ASSAY_TEST Inhibition of Bacterial Growth; detection method Absorption (OD600); MEDIA CAMHB; plate type 384well; NBS; CORNING #3640; time 18 hr
Escherichia coli = conditions: Concentration 32 ug.mL-1;; ASSAY_TEST Inhibition of Bacterial Growth; detection method Absorption (OD600); MEDIA CAMHB; plate type 384well; NBS; CORNING #3640; time 18 hr

SMILES: Cc1nnc2c(=O)n(CC(=O)Nc3ccc(F)cc3F)c3ccccc3n12
- Inhibition (Staphylococcus aureus): 10.56%
- Inhibition (Escherichia coli): -0.32%

SMILES: CCc1ccccc1Sc1nccn2c(=O)n(CC(=O)N3CCN(c4ccccc4)CC3)nc12
- Inhibition (Staphylococcus aureus): -10.72%
- Inhibition (Escherichia coli): -11.22%

SMILES: COC(=O)c1ccc(NC(=O)Cn2nc3ccc(S(=O)(=O)c4ccccc4)nn3c2=O)cc1
- Inhibition (Staphylococcus aureus): -1.97%
- Inhibition (Escherichia coli): -13.66%

SMILES: CCOc1ccc(NC(=O)Cn2nc3c(Oc4cccc(OC)c4)nccn3c2=O)cc1
- Inhibition (Staphylococcus aureus): 13.11%
- Inhibition (Escherichia coli): 1.75%

SMILES: Cc1cc2nn(CC(=O)Nc3ccc(F)cc3)c(=O)n2c(Nc2ccccc2C)n1
- Inhibition (Staphylococcus aureus): 11.27%
- Inhibition (Escherichia coli): 1.51%

SMILES: Cc1ccc(Cn2nc3c(=O)n(-c4cccc(F)c4)ccn3c2=O)cc1
- Inhibition (Staphylococcus aureus): 6.58%
- Inhibition (Escherichia coli): -11.98%

SMILES: CCc1nnc2c(SCC(=O)Nc3c(C)cc(C)cc3C)nc3ccccc3n12
- Inhibition (Staphylococcus aureus): 7.54%
- Inhibition (Escherichia coli): 3.61%

SMILES: COc1ccccc1N1CCN(C(=O)CSc2nnc3c(=O)n(-c4ccc(F)cc4)ccn23)CC1
- Inhibition (Staphylococcus aureus): 6.93%
- Inhibition (Escherichia coli): 2.55%

SMILES: CCOC(=O)c1ccc(NC(=O)Cn2nc3ccc(Sc4ccccc4)nn3c2=O)cc1
- Inhibition (Staphylococcus aureus): 9.67%
- Inhibition (Escherichia coli): -3.7%

SMILES: O=C(Cn1nc2c(SCc3ccccc3)nccn2c1=O)NC1CCCCC1
- Inhibition (Staphylococcus aureus): 7.46%
- Inhibition (Escherichia coli): -4.24%

SMILES: Cc1cccc(CN(c2ccc(F)cc2)S(=O)(=O)c2ccc3nnc(C)n3c2)c1
- Inhibition (Staphylococcus aureus): 5.07%
- Inhibition (Escherichia coli): -8.57%

SMILES: CCOc1ccccc1NC(=O)Cn1nc2c(Oc3cccc(OC)c3)nccn2c1=O
- Inhibition (Staphylococcus aureus): 11.72%
- Inhibition (Escherichia coli): -4.66%

SMILES: COc1cccc(Sc2nc3ccccc3n3c(=O)n(CC(=O)Nc4c(C)cc(C)cc4C)nc23)c1
- Inhibition (Staphylococcus aureus): 1.84%
- Inhibition (Escherichia coli): -6.13%

SMILES: N#CCSc1nnc2c(=O)n(-c3ccccc3)ccn12
- Inhibition (Staphylococcus aureus): 13.33%
- Inhibition (Escherichia coli): 0.91%

SMILES: O=C(CSc1nnc2c(=O)n(-c3ccc(Br)cc3)ccn12)Nc1cccc(F)c1
- Inhibition (Staphylococcus aureus): 9.13%
- Inhibition (Escherichia coli): -1.52%

SMILES: O=S(=O)(c1cccn2cnnc12)N(Cc1cccc(Cl)c1)c1ccc(F)cc1
- Inhibition (Staphylococcus aureus): -11.31%
- Inhibition (Escherichia coli): -14.45%

SMILES: Cc1ccc(-c2nnc3c(=O)n(CC(=O)Nc4cc(C)cc(C)c4)c4ccccc4n23)cc1
- Inhibition (Staphylococcus aureus): 10.86%
- Inhibition (Escherichia coli): 0.18%

SMILES: O=C(CCc1nnc2c(N3CCCCC3)nc3ccccc3n12)NCc1ccccc1F
- Inhibition (Staphylococcus aureus): 5.87%
- Inhibition (Escherichia coli): 6.41%

SMILES: CCCCn1c(=O)c2sccc2n2c(CCC(=O)NC(C)C34CC5CC(CC(C5)C3)C4)nnc12 (stereo unspecified)
- Inhibition (Staphylococcus aureus): 9.01%
- Inhibition (Escherichia coli): 0.33%

SMILES: COc1ccc(C(=O)CSc2nnc3c(=O)n(-c4ccc(F)c(F)c4)ccn23)cc1OC
- Inhibition (Staphylococcus aureus): 3.91%
- Inhibition (Escherichia coli): -0.1%

SMILES: N#Cc1cccc(NC(=O)Cn2nc3c4cc(-c5ccc(Cl)cc5)nn4ccn3c2=O)c1
- Inhibition (Staphylococcus aureus): 2.28%
- Inhibition (Escherichia coli): -5.31%

SMILES: O=C(CSc1nnc2c(=O)n(-c3ccccc3)ccn12)Nc1ccc(F)cc1
- Inhibition (Staphylococcus aureus): 5.78%
- Inhibition (Escherichia coli): -2.43%

SMILES: COc1ccc(NC(=O)Cn2nc3c(Sc4cccc(C)c4)nccn3c2=O)cc1Cl
- Inhibition (Staphylococcus aureus): -3.33%
- Inhibition (Escherichia coli): -13.54%

SMILES: Cc1ccc(C)c(Cn2nc3c(=O)n(-c4ccc(C)c(C)c4)ccn3c2=O)c1
- Inhibition (Staphylococcus aureus): 6.02%
- Inhibition (Escherichia coli): -6.59%

SMILES: COC(=O)c1cccc(NC(=O)Cn2nc3ccc(-c4ccccc4)nn3c2=O)c1
- Inhibition (Staphylococcus aureus): -7.92%
- Inhibition (Escherichia coli): -13.96%

SMILES: CCc1ccc(N(Cc2ccccc2C)S(=O)(=O)c2cccn3c(CC)nnc23)cc1
- Inhibition (Staphylococcus aureus): 11.1%
- Inhibition (Escherichia coli): -3.02%

SMILES: O=c1n(Cc2cccc(C(F)(F)F)c2)nc2c(S(=O)(=O)N3CCCC3)cccn12
- Inhibition (Staphylococcus aureus): 9.3%
- Inhibition (Escherichia coli): -1.06%

SMILES: O=C(Cn1nc2ccc(SC3CCCCC3)nn2c1=O)Nc1ccc2c(c1)OCO2
- Inhibition (Staphylococcus aureus): -7.41%
- Inhibition (Escherichia coli): -17.56%

SMILES: COc1cccc(Oc2nccn3c(=O)n(CC(=O)NCc4ccccc4Cl)nc23)c1
- Inhibition (Staphylococcus aureus): 11.84%
- Inhibition (Escherichia coli): 2.87%

SMILES: COc1ccc(NC(=O)c2ccc3nn(CC(=O)Nc4cccc(SC)c4)c(=O)n3c2)cc1
- Inhibition (Staphylococcus aureus): -4.7%
- Inhibition (Escherichia coli): -9.26%

SMILES: O=c1c2sccc2n2c(=O)n(Cc3ccc(Br)cc3)nc2n1CCc1ccccc1
- Inhibition (Staphylococcus aureus): -9.4%
- Inhibition (Escherichia coli): -11.48%

SMILES: O=C(Cn1nc2c(SC3CCCCC3)nccn2c1=O)Nc1cccc(Br)c1
- Inhibition (Staphylococcus aureus): -4.73%
- Inhibition (Escherichia coli): -7.3%

SMILES: COc1ccc(NC(=O)Cn2nc3ccc(SCc4ccc(Cl)cc4)nn3c2=O)cc1Cl
- Inhibition (Staphylococcus aureus): -4.58%
- Inhibition (Escherichia coli): -11.11%
